Compounds with a hit are over-represented: about 1.3% of the library has one in this group of screens.
Sa RN4220 lethal – S. aureus RN4220 growth inhibition; inhibition, % (test concentration not listed); OD600, 16 h; 330,000 compounds, 0.33% hits; AID 1259311; in the data active means inhibition above about 85%
SARS 3CLpro inh – SARS-CoV 3CLpro protease inhibition; P0C6X7; recombinant SARS-CoV 3CLpro, quenched FRET peptide cleavage; inhibition, % at 6 µM; 290,000 compounds, 0.14% hits; in the data active means inhibition above about 12%
Sa ugtP lethal – compounds lethal to S. aureus RN4220 ugtP deletion mutant | OD600 growth, 16 h | growth inhibition, % (concentration not given with the values) | AID 1259309 | 330,000 compounds, 0.54% hits; in the data active means growth inhibition above about 68%
PfHsp40 rescue – compounds rescuing yeast from Plasmodium falciparum HSP40 toxicity | S. cerevisiae expressing PfHsp40, growth rescue, ATP luminescence | growth rescue, % at 12.5 µM | 340,000 compounds, 0.68% hits | AID 504582; in the data active means growth rescue above about 28%, passing the limit was not always enough; inconclusive means no clear call, values can overlap the other calls;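 further: yeast W303a lacking pdr1 and pdr3 grown in galactose medium; growth measured after three days at 30 °C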
BJeLR viability – BJeLR cell viability loss; BJeLR (HRASV12) viability, CellTiter-Glo ATP luminescence, 48 h; inhibition, % (test concentration not listed); 300,000 compounds, 0.17% hits; AID 1554; in the data active means inhibition above about 50%; inconclusive means no clear call, values can overlap the other calls
Numbers stand for hits; 0 = inactive; ? = inconclusive; - = no result shown.

SMILES | Sa RN4220 lethal | SARS 3CLpro inh | Sa ugtP lethal | PfHsp40 rescue | BJeLR viability
C#CCOCCOCCOCCNc1nc(N2CCN(C(=O)[C@H]([C@@H](C)CC)n3cc(CCC(=O)O)nn3)CC2)nc(N2CCN(C(=O)[C@H](CCCCN)n3cc(CCCC)nn3)CC2)n1 | - | - | - | 0 | -
CCCn1nc(NC(=O)c2cccs2)c2cc3cc(OC)ccc3nc21 | 0 | 0 | 0 | 68 | 0
Cc1c(C(=O)Nc2ccc3c(c2)OCCO3)sc2nc(-c3ccccc3)cn12 | 0 | 0 | 0 | 144.9 | 0
CCOc1ccc(NC(=S)NCCCn2ccnc2)cc1 | 0 | 0 | 0 | 0 | 0
Oc1c(C(Nc2ccccn2)c2cccnc2)cc(Cl)c2cccnc12 (stereo unspecified) | 0 | 0 | 0 | 317.9 | 0
CCOC(=O)c1c(NC(=S)NNS(=O)(=O)c2ccc(Br)cc2)sc2c1CCCCC2 | 0 | 0 | 0 | 0 | 0
CC1C/C(=C/c2cccs2)C(=O)/C(=C/c2cccs2)C1 (stereo unspecified) | 0 | 0 | 90 | 0 | 0
CC/C(=C\C=C\[C@@H]1C=C[C@@H]2CCC[C@H]2[C@@H]1C(=O)c1ccc[nH]1)[C@@H]1O[C@@H]([C@@H](C)C(=O)O)CC[C@@H]1C | 100 | 0 | 99 | - | 0
COc1ccc(-n2nc(C#N)c(Cl)cc2=O)cc1 | 0 | 0 | 0 | 190 | -
COc1ccccc1C(=O)NNC1=C(C(=O)C(F)(F)F)CCC1 | 101 | 0 | 99 | 0 | 0
O=C(O)CCCC(=O)N1CCN(c2nc(-c3ccccc3Cl)c3cc(Br)ccc3n2)CC1 | 0 | 0 | 0 | 47.3 | 0
CC(=O)OCC1=C(C(=O)O)N2C(=O)C(NC(=O)CCn3nc(C(F)(F)F)c(Br)c3C3CC3)C2SC1 (stereo unspecified) | 100 | 0 | 100 | 0 | 0
O=C(NN=Cc1cc([N+](=O)[O-])ccc1O)Nc1ccccc1 | 91 | - | 0 | - | -
Clc1ccc(/C=C/c2nc3ccccc3[nH]2)c(Cl)c1 | 0 | 0 | 91.6 | 0 | 0
O=C(NCCCc1ccccc1)c1c(O)nc2sccn2c1=O | 0 | - | 0 | 178.0 | 0
O=C(NNc1ccccc1)c1ccccc1 | 0 | - | 0 | 0 | -
CC[C@@H](C)[C@@H]1CN([C@@H](CN2CCC[C@H]2CN2C(N)=NC[C@H]2C(C)C)C(C)C)C(=N)N1CCCC1CCCC1 | 94 | - | 100 | 0 | -
COc1ccc(N=C2S/C(=C\c3ccc(C)o3)C(=O)N2CC(C)C)cc1 | - | 0 | - | 0 | 0
COc1ccc(C2C=CCN(C(=O)Nc3ccccc3)CC(=O)N2Cc2ccc(F)cc2)cc1 (stereo unspecified) | 0 | - | 0 | - | -
CCCCNc1nnc(SCC(=O)c2c(N)n(CCC)c(=O)[nH]c2=O)s1 | 0 | - | 0 | 0 | -
COc1ccc2nc(N3C(=O)/C(=C/c4ccccc4)NC3=S)sc2c1 | 0 | 0 | 92.0 | 0 | 0
C/C(=N\Nc1ncnc2sc(C)c(C)c12)c1ccccn1 | - | 0 | - | 0 | 80
CC1CCC(C(C)C)C(OC(=O)COC(=O)c2ccccc2N)C1 (stereo unspecified) | 0 | 0 | 94 | 0 | 0
CCOc1ccccc1NC(=S)N(CCN(C)C)C(C)c1ccncc1 (stereo unspecified) | 0 | 0 | 0 | 0 | 0
O=C(NN=C1c2ccccc2-c2ccccc21)c1ccccn1 | 0 | 0 | 0 | 0 | 0
SMILES | Sa RN4220 lethal | SARS 3CLpro inh | Sa ugtP lethal | PfHsp40 rescue | BJeLR viability
Fc1ccc(NC(=S)NCCc2ccc(Cl)cc2)cc1 | 0 | 0 | 0 | 0 | 0
O=C(NNC(=S)Nc1ccccc1)c1cc(-c2cccnc2)nc2ccccc12 | 0 | 0 | 0 | 0 | 0
O=C(NN=Cc1ccc(F)cc1)c1c(O)c2ccccc2[nH]c1=O | 0 | - | 0 | - | -
NC1=C(Cl)C(=O)c2ccc(S(N)(=O)=O)cc2C1=O | 99 | - | 98 | 0 | -
CCCCCCC(N)CC(=O)O (stereo unspecified) | 0 | 0 | 0 | 0 | 0
Cc1ccc2nc(N3C(=O)C(O)=C(C(=O)c4ccco4)C3c3cccs3)sc2c1 (stereo unspecified) | 0 | 0 | 0 | 0 | 0
CCOC(=O)c1ccc(NC(=S)NNC(=O)c2cc(-c3cccnc3)nc3ccccc23)cc1 | 0 | 0 | 0 | 154 | 0
CC(=O)N/N=C/c1c(C)[nH]n(-c2ccccc2)c1=O | - | 0 | - | 0 | 0
O=C(C=Cc1cccc(O)c1)c1ccccc1O | 0 | - | 0 | 383 | -
c1ccc(CC2CCN(Cc3ccccn3)CC2)cc1 | 0 | 0 | 0 | 50 | 0
CCCC1Cc2c(sc3ncnc(N)c23)CO1 (stereo unspecified) | 0 | 0 | 0 | 0 | 0
C[n+]1cccc2c(Br)ccc([O-])c21 | 0 | 13 | 0 | 0 | 0
C=CCc1ccc(O)c(-c2ccc(O)c(CC=C)c2)c1 | 0 | 0 | 0 | 233.1 | 0
O=CC1=C(c2ccccc2)Oc2ccccc2O1 | 0 | 0 | 0 | 495 | 0
CC1(C)CC(=O)c2c(nc(SCC(=O)Nc3nsc(-c4ccccc4)n3)c(C#N)c2-c2ccccc2)C1 | 0 | 0 | 0 | 0 | 59
COc1ccc(CCNc2cc(C)nc(N)n2)cc1OC | 0 | 0 | 0 | 0 | 0
CSc1nnnn1-c1c(C)cccc1C | 0 | 0 | 0 | 0 | 0
Cc1ccc(NC(=O)C(OC(=O)c2ccccc2Cl)c2ccccc2)cc1Cl (stereo unspecified) | 0 | 0 | 0 | 0 | 0
CN(CCCC1CCCC1)C(=O)c1cc(COc2ccc(F)c(F)c2)on1 | 0 | 0 | 0 | 44.3 | 0
O=C(NCCC1=CCCCC1)c1c(O)nc2ccccn2c1=O | 0 | 0 | 0 | 0 | 0
CC(=NNC(=O)CNC(=O)c1ccc2c(c1)OCCO2)c1ccco1 | 0 | - | 0 | - | -
C=CC[n+]1c(/C=C2\C=Cc3cc(C)ccc3N2CC)ccc2ccccc21 | 100 | 0 | 100 | 277 | 0
CCN(CC)S(=O)(=O)c1ccc(-c2nnc(SCc3nnc(-c4ccc(C)cc4)o3)n2CC)cc1 | 0 | 0 | 0 | 45 | 0
COc1ccccc1C(=O)Nc1ccccc1SC(=O)c1ccccc1OC | 0 | 0 | 89 | 0 | 0
CC(C)(C)OC(=O)N1CCC(NC(=O)c2[nH]cnc2C(=O)Nc2ccccc2)CC1 | 0 | - | 0 | 0 | -
SMILES | Sa RN4220 lethal | SARS 3CLpro inh | Sa ugtP lethal | PfHsp40 rescue | BJeLR viability
NC(=O)CC(NC(=O)c1ccccc1)c1ccc(N2CCN(c3ccccc3)CC2)c([N+](=O)[O-])c1 (stereo unspecified) | 0 | 0 | 0 | 0 | 0
COc1ccc(CNC(=O)[C@]2(C)CCC[C@@]3(C)C4CC[C@@]5(C)C[C@]4(CCC32)CC5=O)cc1 (stereo partly specified) | 0 | - | 0 | 162 | -
O=C1CC(N2CCN(c3nc4ccccc4s3)CC2)C(=O)N1Cc1cccs1 (stereo unspecified) | 0 | 0 | 0 | 99.2 | 0
O=C(CSCc1cccc(Br)c1)N=Nc1c(O)[nH]c2ccccc12 | 0 | 0 | 0 | 0 | 0
Cc1ccc(S(=O)(=O)N2[C@@H](c3ccc(C(C)(C)C)cc3)C(C(=O)O)=CC[C@H]2c2ccc(Cl)cc2)cc1 | 99 | - | 0 | 0 | -
Cc1ccnc(NS(=O)(=O)c2ccc(NC(=O)C3CCCCC3)cc2)n1 | 0 | 0 | 0 | 0 | 0
CC(=O)NC(=S)NNC(=O)CCc1ccccc1 | 0 | 0 | 0 | 0 | 0
Cc1cccc(NC(=S)NC2CCCC2)n1 | 0 | 0 | 0 | 113 | 0
O=C(CCc1nnc2n(Cc3ccccc3)c(=O)c3ccccc3n12)NCCCN1CCCCC1 | 0 | 0 | 0 | 0 | 0
CC1C(OC(=O)CCC(=O)NC(C)(C)CO)O[C@H]2OC3(C)CC[C@H]4[C@H](C)CCC1C24OO3 (stereo partly specified) | - | 0 | - | 122 | 0
O=C(CSc1nc2ccccc2[nH]1)Nc1c(F)c(F)c(F)c(F)c1F | 0 | 0 | 0 | 0 | 0

Screens from PubChem.
